Results filed as inconclusive are left out. The source made the active and inactive calls. Calls follow the shape of the dose curve; as a rule, active = well fitted curve in the direction sought with a large enough effect; inconclusive = small, poorly fitted or top-dose-only effect, or another doubt; inactive = no such curve, though single readings can be large; an effect the other way counts as inactive or inconclusive.
target: Alpha-galactosidase (Coffea arabica) (UniProt Q42656); assay: Counterscreen for Glucocerebrosidase Inhibitors: qHTS Assay for Coffee Bean alpha-Galactosidase at pH 4.5 (AID 957); conditions: purified coffee bean alpha-galactosidase, fluorogenic substrate; series mostly up to 76.9 µM; activity change, negative = inhibition: at the top concentration;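 also: plate controls were enzyme alone for no effect and no enzyme for full effect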
Sequence (Q42656 whole entry, looked up): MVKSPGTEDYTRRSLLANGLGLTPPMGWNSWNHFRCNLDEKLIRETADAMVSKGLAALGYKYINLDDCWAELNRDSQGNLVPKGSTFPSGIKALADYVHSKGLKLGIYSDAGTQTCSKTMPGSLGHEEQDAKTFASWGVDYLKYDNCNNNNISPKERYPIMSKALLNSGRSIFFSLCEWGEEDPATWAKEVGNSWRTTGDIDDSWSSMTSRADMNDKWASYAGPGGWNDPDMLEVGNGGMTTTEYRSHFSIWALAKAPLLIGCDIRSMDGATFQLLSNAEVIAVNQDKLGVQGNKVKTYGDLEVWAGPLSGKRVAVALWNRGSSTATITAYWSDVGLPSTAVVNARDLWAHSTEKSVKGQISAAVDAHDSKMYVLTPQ
How it was run: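 Fluorogenic qHTS at pH 4.5 (citrate buffer with Tween-20): 2 nM enzyme, 80 uM 4-MU-alpha-galactoside substrate, compound titrated 0.7 nM to 77 uM, 20 min room temperature. Glycine/NaOH stop; 4-MU read Ex 365/Em 440; Hill-equation AC50 against no-enzyme and enzyme controls.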

With `CN[C@H]1CC[C@@H](c2ccc(Cl)c(Cl)c2)c2ccccc21` as the compound, how does the “activity change, negative = inhibition” value read?
The value was -1.65% (inactive).

Which “activity change, negative = inhibition” value does the source give for `Cc1cnc(C(=O)NCCc2ccc(S(=O)(=O)NC(=O)NC3CCCCC3)cc2)cn1` here?
The value was 0.815% (inactive).

With `NNc1nncc2ccccc12` as the compound, how does the “activity change, negative = inhibition” value read?
The value was 0.127% (inactive).

With `O=C(c1ccc(OCCN2CCCCC2)cc1)c1c(-c2ccc(O)cc2)sc2cc(O)ccc12` as the compound, how does the “activity change, negative = inhibition” value read?
The value was -5.79% (inactive).

Which “activity change, negative = inhibition” value does the source give for `Nc1nc2c(ncn2COC(CO)CO)c(=O)[nH]1` here?
Its value is -0.0541% (inactive).

Which “activity change, negative = inhibition” value does the source give for `COc1cc2c(c(OC)c1OC)-c1ccc(OC)c(=O)cc1[C@@H](NC(C)=O)CC2` here?
Its value is -3.14% (inactive).

With `COC(=O)[C@H]1[C@H]2C[C@@H]3c4[nH]c5cc(OC)ccc5c4CCN3C[C@H]2C[C@@H](OC(=O)c2cc(OC)c(OC)c(OC)c2)[C@@H]1OC` as the compound, how does the “activity change, negative = inhibition” value read?
The value was -8.74% (inactive).

Which “activity change, negative = inhibition” value does the source give for `CC[N+](CC)(CC)CC` here?
Its value is -1.09% (inactive).

Which “activity change, negative = inhibition” value does the source give for `CN1CCC(=C2c3ccccc3C=Cc3ccccc32)CC1` here?
The value was -5.63% (inactive).

Which “activity change, negative = inhibition” value does the source give for `CCOC(=O)N1CCC(=C2c3ccc(Cl)cc3CCc3cccnc32)CC1` here?
The value was -2.47% (inactive).

Which “activity change, negative = inhibition” value does the source give for `NC12CC3CC(CC(C3)C1)C2` here?
Its value is 2.81% (inactive).

Which “activity change, negative = inhibition” value does the source give for `CC(=O)CCCCn1c(=O)c2c(ncn2C)n(C)c1=O` here?
The value was 2.02% (inactive).

With `O=C1c2c(O)ccc(O)c2C(=O)c2c(NCCNCCO)ccc(NCCNCCO)c21` as the compound, how does the “activity change, negative = inhibition” value read?
Its value is 0.232% (inactive).

For `CN/C(=C\[N+](=O)[O-])NCCSCc1ccc(CN(C)C)o1`, which “activity change, negative = inhibition” value is on record?
Its value is 3.34% (inactive).

For `Cc1ccccc1N1C(=O)c2cc(S(N)(=O)=O)c(Cl)cc2NC1C` (stereo unspecified), which “activity change, negative = inhibition” value is on record?
The value was 1.98% (inactive).

With `Nc1nnc(-c2cccc(Cl)c2Cl)c(N)n1` as the compound, how does the “activity change, negative = inhibition” value read?
The value was 3.28% (inactive).

Which “activity change, negative = inhibition” value does the source give for `CC/C(=C(\c1ccccc1)c1ccc(OCCN(C)C)cc1)c1ccccc1` here?
Its value is -6.22% (inactive).

With `CNCCCC1c2ccccc2C=Cc2ccccc21` as the compound, how does the “activity change, negative = inhibition” value read?
Its value is -0.859% (inactive).

Which “activity change, negative = inhibition” value does the source give for `NS(=O)(=O)Cc1noc2ccccc12` here?
The value was 2.5% (inactive).

With `NNCCc1ccccc1` as the compound, how does the “activity change, negative = inhibition” value read?
Its value is -1.66% (inactive).

With `COC(=O)Nc1nc2ccc(C(=O)c3cccs3)cc2[nH]1` as the compound, how does the “activity change, negative = inhibition” value read?
Its value is -3.94% (inactive).

Which “activity change, negative = inhibition” value does the source give for `CN(C)CCC=C1c2ccccc2CCc2ccccc21` here?
The value was -4.09% (inactive).

For `CCCNC(=O)NS(=O)(=O)c1ccc(Cl)cc1`, which “activity change, negative = inhibition” value is on record?
The value was 1.06% (inactive).

Which “activity change, negative = inhibition” value does the source give for `O=C(CCCN1CCC(O)(c2ccc(Cl)cc2)CC1)c1ccc(F)cc1` here?
Its value is -1.98% (inactive).

For `CN(Cc1cnc2nc(N)nc(N)c2n1)c1ccc(C(=O)N[C@@H](CCC(=O)O)C(=O)O)cc1`, which “activity change, negative = inhibition” value is on record?
Its value is 0.997% (inactive).

For `CC(C)OC(=O)C(C)(C)Oc1ccc(C(=O)c2ccc(Cl)cc2)cc1`, which “activity change, negative = inhibition” value is on record?
The value was -5.71% (inactive).

With `CC1=C(/C=C/C(C)=C/C=C/C(C)=C/C(=O)Nc2ccc(O)cc2)C(C)(C)CCC1` as the compound, how does the “activity change, negative = inhibition” value read?
Its value is -4.49% (inactive).

Which “activity change, negative = inhibition” value does the source give for `O=C1CCc2cc(OCCCCc3nnnn3C3CCCCC3)ccc2N1` here?
Its value is 3.29% (inactive).

For `C[C@](N)(Cc1ccc(O)c(O)c1)C(=O)O`, which “activity change, negative = inhibition” value is on record?
The value was -3.19% (inactive).

For `CC(C)C(=O)Nc1ccc([N+](=O)[O-])c(C(F)(F)F)c1`, which “activity change, negative = inhibition” value is on record?
The value was -2% (inactive).

test system: not listed separately; assay: MultiTox-Fluor Cytotoxicity Assay - LYMP1-002 - Dead Cells (AID 960); conditions: LYMP1-002 lymphoblastoid cells, dead-cell protease fluorescence; series mostly up to 46.1 µM; cytotoxicity (dead cells): at the top concentration; also: potency is read from the fitted curve at half-maximal effect; nearly all actives have a fitted effect of over 60% in size
How it was run: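 Dead-cell fluorescence (Ex/Em 485/520) after 16 h compound exposure at 37 C of LYMP1-002 lymphoblastoid cells in complete medium; AC50 by Hill equation, with data scaled between DMSO and 15 uM tetraoctylammonium bromide.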

For `Cc1c(O)cccc1C(=O)N[C@@H](CSc1ccccc1)[C@H](O)CN1C[C@H]2CCCC[C@H]2C[C@H]1C(=O)NC(C)(C)C`, which Potency is on record?
Its Potency is 31.6 µM (active).

With `CN(C)CCC=C1c2ccccc2CCc2ccccc21` as the compound, how does the Potency read?
Its Potency is 25.1 µM (active).

Which Potency does the source give for `CC(C)C(=O)Nc1ccc([N+](=O)[O-])c(C(F)(F)F)c1` here?
Its Potency is 15.8 µM (active).

test system: not listed separately; assay: MultiTox-Fluor Cytotoxicity Assay - LYMP1-003 - Dead Cells (AID 961); conditions: LYMP1-003 lymphoblastoid cells, dead-cell protease fluorescence; series mostly up to 92.2 µM; cytotoxicity (dead cells): at the top concentration; also: potency is read from the fitted curve at half-maximal effect; nearly all actives have a fitted effect of over 70% in size
How it was run: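 LYMP1-003 human lymphoblastoid cells (2500/well) exposed to compound 16 h at 37 C in complete medium; dead-cell protease read with bis-AAF-R110 fluorescence (Ex/Em 485/520) after 60 min at room temperature. Normalized to DMSO and 15 uM tetraoctylammonium bromide; AC50 from Hill fit.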

Which Potency does the source give for `COc1cc2c(c(OC)c1OC)-c1ccc(OC)c(=O)cc1[C@@H](NC(C)=O)CC2` here?
Its Potency is 0.631 µM (active).

With `CC/C(=C(\c1ccccc1)c1ccc(OCCN(C)C)cc1)c1ccccc1` as the compound, how does the Potency read?
The Potency was 39.8 µM (active).

For `CC1=C(/C=C/C(C)=C/C=C/C(C)=C/C(=O)Nc2ccc(O)cc2)C(C)(C)CCC1`, which Potency is on record?
Its Potency is 39.8 µM (active).

From PubChem BioAssay (NCATS)
